These results are taken from PubChem BioAssay (EPA / NIEHS).

Some compounds were tested as several samples or in several runs, with calls that do not always agree. The source made the active and inactive calls. The calls were made as follows: active = hit-call score of the fitted dose curve at least 0.9, where 1 is the maximum; inactive = score below 0.9.

Read-out in assay [1]: Tissue plasminogen activator (tPA), PLAT (gene 5327)
Put plainly: BSK_BE3C_tPA: BioMAP Diversity Plus: BE3C Assay for Tissue plasminogen activator (tPA) Biomarker Activity (AID 2283041).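 Also: tPA level quantified by ELISA one day after compound addition.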 To be noted: primary human bronchial epithelial cells; actives raise or lower the signal. In a few lines: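 Using human lung primary bronchial epithelial cells, tPA was measured by ELISA 24 h after dosing; data fitted relative to DMSO.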

Read-out in assay [2]: Interleukin-8 (IL8), CXCL8 (gene 3576)
Put plainly: BSK_CASM3C_IL8: BioMAP Diversity Plus: CASM3C Assay for Interleukin-8 (IL8) Biomarker Activity (AID 2283042).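 Also: IL-8 protein level quantified by ELISA.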 To be noted: primary human coronary artery smooth muscle cells; actives raise or lower the signal.

Read-out in assay [3]: Human Leukocyte Antigen - DR isotype (HLADR), HLA-DRA (gene 3122)
Briefly: BSK_CASM3C_HLADR: BioMAP Diversity Plus: CASM3C Assay for Human Leukocyte Antigen - DR isotype (HLADR) Biomarker Activity (AID 2283043).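 Also: cell-surface HLA-DR protein level quantified by ELISA.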 To be noted: primary human coronary artery smooth muscle cells; actives raise or lower the signal.

Read-out in assay [4]: Macrophage colony-stimulating factor (MCSF), CSF1 (gene 1435)
Put plainly: BSK_CASM3C_MCSF: BioMAP Diversity Plus: CASM3C Assay for Macrophage colony-stimulating factor (MCSF) Biomarker Activity (AID 2283044).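 Also: M-CSF protein amount quantified by ELISA after 24 h exposure.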 The settings on record: primary human coronary artery smooth muscle cells; actives raise or lower the signal.

Read-out in assay [5]: Low-density lipoprotein receptor (LDLR), LDLR (gene 3949)
Briefly: BSK_CASM3C_LDLR: BioMAP Diversity Plus: CASM3C Assay for Low-density lipoprotein receptor (LDLR) Biomarker Activity (AID 2283045).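 Also: LDLR protein level on the cell surface quantified by ELISA.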 The settings on record: primary human coronary artery smooth muscle cells; actives raise or lower the signal.

Read-out in assay [6]: Monocyte Chemoattractant Protein-1 (MCP1), CCL2 (gene 6347)
Briefly: BSK_CASM3C_MCP1: BioMAP Diversity Plus: CASM3C Assay for Monocyte Chemoattractant Protein-1 (MCP1) Biomarker Activity (AID 2283046).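 Also: MCP-1 level quantified by ELISA 24 h after dosing.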 To be noted: primary human coronary artery smooth muscle cells; actives raise or lower the signal.

Assay [7] can be described thus: BSK_CASM3C_Proliferation: Cell Proliferation Assessment in the BioMAP Diversity Plus: CASM3C Assay (AID 2283047).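 Also: sulforhodamine B total protein stain as relative cell number at 560 nm; sub-confluent cells exposed 48 h before staining; fitted both ways against DMSO so gain or loss of cell number.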 To be noted: primary human coronary artery smooth muscle cells.
Read-out in assay [8]: Monokine induced gamma interferon (MIG), CXCL9 (gene 4283)
Briefly: BSK_CASM3C_MIG: BioMAP Diversity Plus: CASM3C Assay for Monokine induced gamma interferon (MIG) Biomarker Activity (AID 2283048).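 Also: MIG protein level measured by ELISA.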 To be noted: primary human coronary artery smooth muscle cells; actives raise or lower the signal.

Read-out in assay [9]: serum amyloid A (SAA), SAA1 (gene 6288)
Put plainly: BSK_CASM3C_SAA: BioMAP Diversity Plus: CASM3C Assay for serum amyloid A (SAA) Biomarker Activity (AID 2283049).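 Also: SAA protein level quantified by ELISA.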 To be noted: primary human coronary artery smooth muscle cells; actives raise or lower the signal.

Assay [10] is described as follows: BSK_CASM3C_SRB: Viability Assessment in the BioMAP Diversity Plus: CASM3C Assay (AID 2283050).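 Also: cells exposed to compound for 24 h.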 To be noted: primary human coronary artery smooth muscle cells.
Read-out in assay [11]: Thrombomodulin, THBD (gene 7056)
Put plainly: BSK_CASM3C_Thrombomodulin: BioMAP Diversity Plus: CASM3C Assay for Thrombomodulin Biomarker Activity (AID 2283051).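 Also: thrombomodulin protein level measured by ELISA 24 h after dosing.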 To be noted: primary human coronary artery smooth muscle cells; actives raise or lower the signal.

Read-out in assay [12]: Tissue Factor, F3 (gene 2152)
Briefly: BSK_CASM3C_TissueFactor: BioMAP Diversity Plus: CASM3C Assay for Tissue Factor Biomarker Activity (AID 2283052).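 Also: cell surface tissue factor protein level read by ELISA.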 The settings on record: primary human coronary artery smooth muscle cells; actives raise or lower the signal.

Read-out in assay [13]: Interferon-gamma inducible Protein 10 (IP10), CXCL10 (gene 3627)
Put plainly: BSK_hDFCGF_IP10: BioMAP Diversity Plus: hDFCGF Assay for Interferon-gamma inducible Protein 10 (IP10) Biomarker Activity (AID 2283053). The settings on record: primary human foreskin fibroblasts; actives raise or lower the signal. The method, boiled down: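 Chemical-treated human skin fibroblasts (primary) were sampled at 24 h for IP-10 by ELISA. Both increases and decreases relative to DMSO were scored.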

Read-out in assay [14]: Urokinase-type plasminogen activator receptor (uPAR), PLAUR (gene 5329)
Put plainly: BSK_CASM3C_uPAR: BioMAP Diversity Plus: CASM3C Assay for Urokinase-type plasminogen activator receptor (uPAR) Biomarker Activity (AID 2283054).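 Also: cell-surface uPAR protein level quantified by ELISA.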 To be noted: primary human coronary artery smooth muscle cells; actives raise or lower the signal.

Read-out in assay [15]: Vascular cell adhesion molecule 1 (VCAM1), VCAM1 (gene 7412)
Briefly: BSK_CASM3C_VCAM1: BioMAP Diversity Plus: CASM3C Assay for Vascular cell adhesion molecule 1 (VCAM1) Biomarker Activity (AID 2283055).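 Also: VCAM-1 protein level quantified by ELISA on the cells.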 To be noted: primary human coronary artery smooth muscle cells; actives raise or lower the signal.

Read-out in assay [16]: Collagen III, COL3A1 (gene 1281)
Put plainly: BSK_hDFCGF_CollagenIII: BioMAP Diversity Plus: hDFCGF Assay for Collagen III Biomarker Activity (AID 2283056). To be noted: primary human foreskin fibroblasts; actives raise or lower the signal. The method, boiled down:
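Human foreskin fibroblast primary cultures sampled 24 h after dosing; Collagen III quantified by ELISA. Signal fitted bidirectionally against DMSO baseline.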

Read-out in assay [17]: Epidermal growth factor receptor (EGFR), EGFR (gene 1956)
Briefly: BSK_hDFCGF_EGFR: BioMAP Diversity Plus: hDFCGF Assay for Epidermal growth factor receptor (EGFR) Biomarker Activity (AID 2283057). The settings on record: primary human foreskin fibroblasts; actives raise or lower the signal. In a few lines: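 Cell-based multiplexed assay in primary human foreskin fibroblasts. EGFR is read by ELISA 24 h after treatment and compared with DMSO controls.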

Read-out in assay [18]: Interleukin-8 (IL8), CXCL8 (gene 3576)
Put plainly: BSK_hDFCGF_IL8: BioMAP Diversity Plus: hDFCGF Assay for Interleukin-8 (IL8) Biomarker Activity (AID 2283058). The settings on record: primary human foreskin fibroblasts; actives raise or lower the signal. The method, boiled down:
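Primary human foreskin fibroblasts (hDFCGF system) dosed with chemical; IL-8 measured by ELISA 24 hours later. Bidirectional curve fitting relative to DMSO baseline; cytotoxicity tracked in parallel cultures by SRB total protein staining.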

Assay [19] is described as follows: BSK_hDFCGF_Proliferation: Cell Proliferation Assessment in the BioMAP Diversity Plus: hDFCGF Assay (AID 2283059).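 Also: curves fitted for both rise and fall of signal versus DMSO baseline.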 To be noted: primary human foreskin fibroblasts. The method, boiled down:
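This proliferation readout used SRB total-protein staining of human foreskin fibroblasts […], normalized to DMSO with bidirectional curve fitting.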

Read-out in assay [20]: Macrophage colony-stimulating factor (MCSF), CSF1 (gene 1435)
Briefly: BSK_hDFCGF_MCSF: BioMAP Diversity Plus: hDFCGF Assay for Macrophage colony-stimulating factor (MCSF) Biomarker Activity (AID 2283060). To be noted: primary human foreskin fibroblasts; actives raise or lower the signal. In a few lines:
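Human foreskin fibroblast primary cultures; M-CSF measured by ELISA 24 hours after chemical dosing. Bidirectional fitting relative to DMSO, with overt cytotoxicity tracked by parallel SRB total-protein staining (0.1% SRB, 10% TCA fixation, 560 nm).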

In the case of `OCc1c[nH]c2ccccc12`, the result in assay [1], in assay [2], in assay [3], in assay [4], in assay [5] and in [6] was inactive. Besides, the result in assay [7], in [8], in [9], in assay [10], in [12] and in [13] was inactive. Besides, the result in assay [14], in [15], in assay [16], in assay [17], in assay [18] and in [20] was inactive. Moreover, the results for the AC50 in [11] and in assay [19] were 0.184 µM (active) and 23.8 µM (active), respectively.
For the compound `FC(F)(F)C(F)(F)C(F)(F)C(F)(F)C(F)(F)C(F)(F)I`, the result in assay [1], in assay [2], in assay [3], in assay [4], in assay [5] and in [6] was inactive. In addition, the result in assay [7], in assay [8], in [9], in assay [10], in [11] and in assay [12] was inactive. Besides, the outcome in [13], in assay [14], in assay [15], in [16], in [17] and in assay [18] was inactive. In assay [20], the result was inactive. The AC50 in assay [13] and in assay [16] was 30 µM (active) in each case.
For `Cc1ncc([C@@H](CCCCCCc2ccc3c(n2)NCCC3)CC(=O)O)cn1`, the result in assay [1], in assay [2], in [3], in assay [4], in assay [5] and in assay [6] was inactive. The result in [8], in assay [9], in assay [10], in assay [11], in [12] and in assay [13] was inactive. Also, the outcome in assay [15], in assay [16], in [17], in assay [18], in assay [19] and in assay [20] was inactive. Besides, the AC50 is 3.97 µM (active) in assay [7] and 0.148 µM (active) in assay [14].
Turning to `Cc1cccc(O)c1C`, the outcome in assay [1], in assay [2], in assay [3], in assay [4], in [5] and in assay [6] was inactive. Also, the outcome in assay [7], in assay [8], in assay [9], in assay [10], in [11] and in assay [12] was inactive. The result in assay [13], in assay [14], in assay [15], in assay [16], in assay [17] and in [18] was inactive. The result in assay [20] was inactive.
`OC(Cn1cncn1)(Cn1cncn1)c1ccc(F)cc1F`: the outcome in assay [1], in assay [2], in assay [3], in [4], in [5] and in [6] was inactive. Also, the result in assay [7], in assay [8], in assay [9], in [10], in [11] and in assay [12] was inactive. The outcome in [13], in assay [14], in [15], in [16], in assay [17] and in [18] was inactive. The outcome in assay [20] was inactive.
Regarding `O=S1(=O)CCCO1`, the result in [1], in assay [2], in assay [3], in assay [4], in [5] and in [6] was inactive. The result in assay [7], in assay [8], in [9], in [10], in [11] and in assay [12] was inactive. In addition, the result in [13], in [14], in assay [15], in assay [16], in [17] and in assay [18] was inactive. Besides, in assay [20], the result was inactive.
On to `CC(C)CCCCCCOC(=O)C1CCCCC1C(=O)OCCCCCCC(C)C` (stereo not drawn), for which the result in [1], in assay [2], in assay [3], in [4], in assay [5] and in [6] was inactive. Besides, the result in assay [7], in [8], in assay [9], in assay [10], in [11] and in assay [12] was inactive. In addition, the result in assay [13], in assay [14], in [15], in assay [16], in assay [17] and in assay [18] was inactive. Besides, the result in assay [19] and in assay [20] was inactive.
